This is one part of a sample in which hits are shown more often than they occur.
SF-1 inh = inhibitors of human SF-1, primary screen, cell-based, CHO-K1, Gal4-SF-1 LBD, luciferase luminescence; 65,000 compounds, 0.55% hits; CHO-K1 Gal4-SF-1 LBD luciferase reporter; Steroidogenic factor 1 (Homo sapiens), Q13285; inhibition, % at 10 µM; AID 525, 2006;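 active = inhibition above the mean inhibition of all tested compounds plus 3 SD, cut at about 48% in these data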;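 note: 0% = SF-1 transfected cells with DMSO and 100% = mock-transfected cells lacking SF-1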
Target sequence (Q13285 whole entry, looked up, the tested form may be a part): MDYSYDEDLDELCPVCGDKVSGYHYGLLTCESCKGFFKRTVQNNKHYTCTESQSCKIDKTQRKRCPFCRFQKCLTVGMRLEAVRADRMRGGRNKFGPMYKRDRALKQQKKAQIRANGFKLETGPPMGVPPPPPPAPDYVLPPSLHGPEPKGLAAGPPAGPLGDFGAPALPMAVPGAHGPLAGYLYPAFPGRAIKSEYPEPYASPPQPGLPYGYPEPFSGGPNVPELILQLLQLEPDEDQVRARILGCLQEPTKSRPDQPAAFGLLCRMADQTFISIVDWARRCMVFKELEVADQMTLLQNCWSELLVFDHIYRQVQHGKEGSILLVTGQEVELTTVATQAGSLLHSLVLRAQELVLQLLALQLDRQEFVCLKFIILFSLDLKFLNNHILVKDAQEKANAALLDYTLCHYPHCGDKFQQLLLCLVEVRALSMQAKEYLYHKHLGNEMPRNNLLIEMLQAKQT
* marks the source's active call; other numbers are inactive results.

SMILES | SF-1 inh
CCN1C(=Nc2ccc(Cl)cc2)SC/C1=C\C(=O)OC | -1.8
C=CCn1c(=O)[nH]c2cc(C(=O)N3CCN(c4ccc(C(C)=O)cc4)CC3)ccc2c1=O | -14.5
COc1ccc(CCNC(=O)c2nonc2N)cc1OC | 0.9
CN1C2C=C3C(C#N)=C(N)C(C#N)(C#N)[C@@H](c4ccc(Cl)cc4)[C@@H]3C1CC2 (stereo partly drawn) | 48.8*
COc1ccc(-c2noc(CCCOc3ccccc3)n2)cc1OC | 11.3
CC(C)(C)c1ccc(-c2noc(CCC(N)=O)n2)cc1 | 87.4*
COCCn1nnnc1C1(N(Cc2cc3cc(C)ccc3[nH]c2=O)CC2CCCO2)CCN(C)CC1 (stereo not drawn) | 0.4
O=C(Cc1ccc(Cl)cc1)Nc1ccc(N2CCN(C(=O)c3ccco3)CC2)cc1 | 9.5
Fc1ccc(Nc2nc(N3CCOCC3)c3ccccc3n2)cc1 | 19.2
c1cc(CNc2ccc3c(c2)OCO3)ccn1 | -6.9
COc1cc([C@@H]2c3cc4c(cc3[C@H](O)[C@H]3COC(=O)[C@H]23)OCO4)cc(OC)c1OC | 78.2*
CCC(=O)Nc1ccc(-c2nnc(-c3ccccc3)o2)cc1 | -33.6
CCc1ccc2[nH]c(=O)c(CN(CCO)C(=O)NCc3ccccc3)cc2c1 | -3.4
c1cc2c(cc1Nc1nc(-c3ccc4c(c3)OCO4)cs1)OCCO2 | -41.2
CCOC(=O)C1=C(N)Oc2cc(O)ccc2C1c1cccnc1 (stereo not drawn) | 1.2
COC(=O)CSc1nnc(-c2ccncc2)n1N | 0.2
NC(=O)CSc1nnc(-c2cccnc2)n1CCc1ccccc1 | -6.1
CCOCCn1c(CN2CCN(c3ccccc3)CC2)nc2c1c(=O)n(C)c(=O)n2C | -11.0
N#C/C(=C\c1ccc(O)c(O)c1)C(=O)NCCCc1ccccc1 | 69.1*
Cc1ccc(-n2ncc3c(=O)n(CC(=O)NCc4ccco4)cnc32)cc1C | -12.2
O=C(O)c1cccc(COc2ccccc2Cl)c1 | 93.6*
Cc1nc(-c2ccccc2)sc1C(N)=O | 2.6
Cc1ccc(Cl)cc1NC(=O)CSc1nnc(C)n1-c1ccccc1 | 15.5
CCc1ccc2oc(-c3cc(N=Cc4cccc(OC)c4O)ccc3O)nc2c1 | 50.6*
Cc1nnc(NC(=O)CSc2nnc(Cc3cccn3C)n2-c2ccccc2)s1 | 5.4
SMILES | SF-1 inh
COc1ccc(NC(=O)CNS(=O)(=O)c2cccs2)cc1 | -6.9
COc1ccc(-c2csc(NCc3ccco3)n2)cc1C | -80.0
CCCCN(CCCC)CCn1cnc2c([nH]c3ccc(OC)cc32)c1=O | -0.4
COc1ccc(S(=O)(=O)N2CCCC2C(=O)Nc2ccc(O)cc2)cc1 (stereo not drawn) | 0.9
O=C(Nc1nsc(-c2ccccc2)n1)c1cccs1 | -77.0
CCn1c(SCC(=O)Nc2ccc(C(C)=O)cc2)nc2ccccc21 | -64.8
c1ccc2c(-c3nc(-c4ccncc4)no3)cccc2c1 | -74.0
CN(Cc1ccc(O)cc1)C1CCCCC1 | 7.7
COc1ccc(C(=O)N2CCSC2=S)cc1OC | 17.5
O=C(NC1CCCCC1)C(c1ccccc1)N1CCOCC1 (stereo not drawn) | 10.3
O=C(NC1=NCCS1)C1COc2ccccc2O1 (stereo not drawn) | 65.5*
O=C(c1ccc2c(c1)OCO2)N1CCN(c2ccc(F)cc2)CC1 | -7.1
COc1cccc(C(=O)Nc2ccc(NC(C)=O)cn2)c1 | -35.1
COc1ccc(C2=NOC(C(=O)Nc3cc(C)nn3-c3ccccc3)C2)cc1OC (stereo not drawn) | 7.4
c1ccc(-n2ncc3c(N4CCCCC4)ncnc32)cc1 | 68.7*
COc1cc(NS(=O)(=O)c2ccc(C)cc2C)cc(OC)c1OC | 61.5*
CCOCCCN(C(=O)c1ccco1)C(C(=O)NC1CCCC1)c1cccc(OC)c1OC (stereo not drawn) | 10.0
CNC(=O)CCc1nc(-c2ccc(C(C)(C)C)cc2)no1 | 87.6*
CCOC(=O)N1CCN(C(=O)COc2ccc(S(=O)(=O)NC3CCCCC3)cc2C)CC1 | 1.2
COc1ccccc1C(=O)Nc1cccc(NC(C)=O)c1 | 9.5
Nc1nonc1-c1nc2ccccc2n1Cc1ccc(Cl)cc1 | 21.5
CCN(CC)C(=O)c1sc2nc(-c3ccc(OC)cc3)cn2c1C | -80.0
CCOC(=O)CCCNC(=O)CCNC(=O)c1ccc(OC(C)C)cc1 | -24.7
CC(NC(=O)c1ccco1)C(=O)OCc1cccc(Cl)c1 (stereo not drawn) | -7.6
Cc1ccc(NC(=O)Nc2ccc(F)cc2)nc1 | -82.9
SMILES | SF-1 inh
CC(C)c1nc(SCc2ccccn2)c2c(=O)n(C)c(=O)n(C)c2n1 | -0.9
O=C(c1ccccc1)c1ccccc1C(=O)N1CCOCC1 | 21.7
COC(=O)c1ccc(Oc2cc(C)nc(-n3nc(C)cc3C)n2)cc1 | 51.1*
O=C(NCc1ccc2c(c1)OCO2)c1c(O)c2cccc3c2n(c1=O)CCC3 | 5.1
Cc1ccc(-n2ncc3c(N4CCCC4)ncnc32)c(C)c1 | -66.0
COCCNC(=O)CSCc1nc(-c2ccc(SC)cc2)oc1C | 90.0*
Cc1noc(C)c1C(=O)Nc1ccc(Cl)cc1C(F)(F)F | 5.4
CS(=O)(=O)N1CCc2cc(S(=O)(=O)Nc3ccc4c(c3)OCCO4)ccc21 | 17.8
COc1ccc(CCNC(=O)CN2CCCc3ccccc32)cc1OC | -17.0
COc1ccc(C(=O)Nc2ccc(C)cn2)c(OC)c1 | 82.1*
Cc1cc(OCc2ccc(F)cc2)nc(-c2ccccc2O)n1 | 7.1
COc1cccc(C(=O)OC2CCCN(C)C2)c1 (stereo not drawn) | -15.3
O=C(COc1ccccc1)Nc1ccc(-c2nnc(-c3ccco3)o2)cc1 | -65.7
O=C(Nc1cccc(-c2nc3ccccc3[nH]2)c1)c1ccco1 | -27.7
O=C(Nc1ccccc1Cl)N1CCN(c2ccc3nnc(-c4ccc(F)cc4)n3n2)CC1 | -6.9
c1coc(C2Nc3ccccc3-c3nc4ccccc4n32)c1 (stereo not drawn) | -75.5
COc1ccc(Nc2nc(C)c3ccccc3n2)cc1 | -98.7
COc1ccc(CC(=O)Nc2ccc(S(=O)(=O)NCC3CCCO3)cc2)cc1 (stereo not drawn) | 7.1
Cn1nc(C(C)(C)C)cc1C(=O)NCc1ccc(N2CCCC2=O)cc1 | 69.4*
COc1ccc(C)cc1-n1nnnc1SCc1nc2ccccc2s1 | -109.7
CCCCOc1ccc(S(=O)(=O)Nc2cccnc2)cc1 | 49.3*
Cn1c(C(=O)N2CCCC(C(=O)NCCc3ccccc3)C2)cc2sccc21 (stereo not drawn) | -4.1
CC1CC(C)CN(C(=O)CSc2nnc(-c3ccc(Cl)s3)o2)C1 (stereo not drawn) | 5.1
O=C(CCS(=O)CCC(=O)NCc1ccccc1)NCc1ccccc1 | 5.6
CCOc1ccc(-c2nc(-c3ccccc3)no2)cc1OCC | -84.1
SMILES | SF-1 inh
CN1CCN(CCCNC(=O)C2CC(=O)N(C3CCCCC3)C2)CC1 (stereo not drawn) | -18.2
Cc1cc(-c2nc3ncccc3o2)ccc1N | 7.9
CC(=O)c1sc(NC(=O)C2(F)C(F)(F)C(F)(F)C(F)(F)C(F)(F)C2(F)F)nc1C | 92.6*
COc1nc(Nc2nc3ccccc3c(=O)[nH]2)nc2ccc(C)cc12 | 76.3*
O=C(Cc1ccc(Cl)cc1)Nc1ccc(-c2nnc(-c3ccco3)o2)cc1 | 52.8*
CCCn1nc(Oc2nc(SC)nc(N(C)C)n2)ccc1=O | -8.5
c1cncc(Nc2nc(-c3cccs3)cs2)c1 | -76.3
COc1cccc(-n2nnnc2SCC(=O)Nc2cccc(C)n2)c1 | 1.2
c1ccc(OCCCc2nc(-c3cccnc3)no2)cc1 | -8.5
Cc1ccc(S(=O)(=O)NCCN=C(CN2CCOCC2)NS(=O)(=O)c2ccc(C)cc2)cc1 | 10.8
COc1ccc2nc3sc(C(=O)NCc4cccs4)c(N)c3cc2c1 | -74.4

Source: PubChem BioAssay (The Scripps Research Institute Molecular Screening Center)
